# Laboratory results from the supplement of paper PMC6522484.
# ± gives the standard deviation of the averaged measurements.
# System: HCT116
# Assay: cell viability (CellTiter-Glo) relative to plate median (fraction of plate median); higher = more viable cells
# Details: 5 µM; treatment time 24 h; reporter: TCF4/Wnt
# Summary of the method: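 For this screen, colorectal cancer cell lines carrying stable lentiviral TCF/Wnt firefly luciferase reporters, either 7TFP or TCF4/Wnt, were seeded into 384-well plates. A day's wait of 24 h preceded addition of library compounds at a final 5 µM, which stayed on the cells for 24 h. Firefly luciferase or CellTiterGlo luminescence, read on parallel plates, was normalised to the plate median per well, and the reported value is the mean of two independent replicates.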
row,SMILES,cell viability
1,Cc1cc(O)c2c(c1)C(=O)c1cccc(O)c1C2=O,1.07 ± 0.21
2,COC(=O)C[C@H]1C(C)(C)C(=O)[C@@H]2CC3=C4CC(=O)O[C@@H](c5ccoc5)[C@]4(C)CC[C@@H]3[C@@]1(C)C2=O,1.01 ± 0.014
3,CC[C@@]1(O)C(=O)OCc2c1cc1n(c2=O)Cc2cc3cc(O)ccc3nc2-1,0.724 ± 0.093
4,C#C[C@]1(OC(C)=O)CC[C@H]2[C@@H]3CCC4=CC(=O)CC[C@@H]4[C@H]3CC[C@@]21C,0.964 ± 0.094
5,CCN(CC)CCOCCOC(=O)C1(c2ccccc2)CCCC1,0.887 ± 0.1
6,C=C1C(=O)C[C@@H]2[C@@H]3CC[C@@H](C(=O)O)[C@@]12CC3(C)C [Terrecyclic Acid A],0.919 ± 0.047
7,C=CCCCCCCCCC(=O)O,1.08 ± 0.13
8,CC1CCc2cc(F)cc3c(=O)c(C(=O)O)cn1c23 (stereo not given),1.05 ± 0.15
9,Cc1cc(=O)oc2c(O)c(O)ccc12,0.943 ± 0.03
10,CNCC[C@H](Oc1cccc2ccccc12)c1cccs1,1.06 ± 0.021
11,COc1ccc(C2CC(=O)c3ccc(OC)cc3O2)cc1 (stereo not given),1.08 ± 0.021
12,Cc1cc(C)cc(OCC2CNC(=O)O2)c1 (stereo not given),1.07 ± 0.1
13,FC(F)(F)C(Cl)Br (stereo not given),0.898 ± 0.011
14,CC[C@H]1OC(=O)[C@H](C)[C@@H](O[C@H]2C[C@@](C)(OC)[C@@H](O)[C@H](C)O2)[C@H](C)[C@@H](O[C@@H]2O[C@H](C)C[C@H](N(C)C)[C@H]2O)[C@](C)(O)C[C@@H](C)CN(C)[C@H](C)[C@@H](O)[C@]1(C)O,0.8915 ± 0.0035
15,O=C(O)C1=C(CSc2nnnn2CS(=O)(=O)O)CS[C@@H]2[C@H](NC(=O)[C@H](O)c3ccccc3)C(=O)N12,1.05 ± 0.071
16,CC(C)[C@H](N)C(=O)OCCOCn1cnc2c(=O)nc(N)[nH]c21,0.879 ± 0.12
17,COc1cc2c(=O)c(-c3ccc4c(c3)OCO4)coc2c(OC)c1OC,1.01 ± 0.073
18,COc1c2ccoc2nc2c(OC)c(OCC(O)C(C)(C)O)ccc12 (stereo not given),1 ± 0.014
19,CC1=C(/C=C/C(C)=C/C=C/C(C)=C/C=C/C=C(C)/C=C/C=C(C)/C=C/C(=O)[C@]2(C)C[C@@H](O)CC2(C)C)C(C)(C)C[C@H](O)C1,0.966 ± 0.1
20,O=c1cc(-c2ccccc2)oc2cc(O)c(O)c(O)c12,1.06 ± 0.042

row,SMILES,cell viability
1,CCOc1nc2cccc(C(=O)OC(C)OC(=O)OC3CCCCC3)c2n1Cc1ccc(-c2ccccc2-c2nn[nH]n2)cc1 (stereo not given),0.959 ± 0.042
2,O=c1cc(-c2ccccc2)oc2c(O)c(O)ccc12,0.969 ± 0.039
3,COC(=O)c1c(OC)cc2c(c1C)Oc1c(Cl)c(OC(C)=O)c(Cl)c(C)c1C(=O)O2,1.02 ± 0.088
4,CC(C(=O)O)c1ccc2c(c1)[nH]c1ccc(Cl)cc12 (stereo not given),1.03 ± 0.061
5,C#CCCCCCCCCCCCC(O)CC(O)COC(C)=O (stereo not given),1.05 ± 0.089
6,COc1cc(/C=C/C(=O)O)ccc1O [Ferulic acid (Biofocus)],1.05 ± 0.028
7,Cc1ccc(-c2cc(C(F)(F)F)nn2-c2ccc(S(N)(=O)=O)cc2)cc1,1.02 ± 0.087
8,C/C1=C\CC(C)(C)/C=C/CC2(C)OC2CC1 (stereo not given),0.96 ± 0.099
9,CN(C)CCN(Cc1ccccc1)c1ccccn1,0.925 ± 0.13
10,CC1(C)S[C@@H]2[C@H](NC(=O)[C@H](N)c3ccccc3)C(=O)N2[C@H]1C(=O)O,1.14 ± 0.13
11,C=CC(C)(O)CCC1C(=C)CC(O)C2C(C)(C)CCCC12C (stereo not given),0.865 ± 0.1
12,CN1CCN(CC/C=C2/c3ccccc3Sc3ccc(S(=O)(=O)N(C)C)cc32)CC1,1.16 ± 0.042
13,CCCCCC/C=C\CCCCCCCc1cccc(O)c1C(=O)O,1.08 ± 0.028
14,O=c1c(-c2cc(O)c(O)c(O)c2)coc2cc(O)c(O)c(O)c12,1.1 ± 0.078
15,CC(COc1ccccc1)NC(C)C(O)c1ccc(O)cc1 (stereo not given),0.966 ± 0.091
16,N=C(N)N/N=C/c1c(Cl)cccc1Cl,1.02 ± 0.042
17,CCN1CCN(c2cc3c(cc2F)c(=O)c(C(=O)O)cn3C2CC2)CC1,0.907 ± 0.038
18,OC(Cn1cncn1)(Cn1cncn1)c1ccc(F)cc1F,0.883 ± 0.069
19,C[C@]12C=CC(=O)C=C1CC[C@@H]1[C@@H]2[C@@H](O)C[C@@]2(C)[C@H]1CC[C@]2(O)C(=O)COC(=O)CCC(=O)O,1.01 ± 0.092
20,CC(C)NNC(=O)c1ccncc1,0.992 ± 0.054
